Bioassay records deposited in PubChem by several laboratories.
In the library only some 4.9% were active in any assay of this set; here they are far more common.
MPTP block = blocks calcium-induced mitochondrial swelling; isolated mouse mitochondria, Ca2+ swelling absorbance, 30 min; inhibition, % at 10 µM; 1.4% of 360,000 active;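 active = inhibition of 50% or more, scaled per plate between neutral and stimulator controls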;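 note: 0% = DMSO wells given calcium and 100% = 1 mM EGTA wells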
dFosB act-1 = activators of mouse delta FosB homodimer. AID 493131. 0.99% of 340,000 active. purified delta FosB, TAMRA-CDK5 oligo fluorescence polarization; percent of positive-control signal above neutral wells. activation, % at 25 µM;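 active = mean activation above about 17%, with every replicate also reaching it, limit read from the data, passing the limit was not always enough; inconclusive = only one of the two conditions met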
Target sequence (P13346 whole entry, looked up): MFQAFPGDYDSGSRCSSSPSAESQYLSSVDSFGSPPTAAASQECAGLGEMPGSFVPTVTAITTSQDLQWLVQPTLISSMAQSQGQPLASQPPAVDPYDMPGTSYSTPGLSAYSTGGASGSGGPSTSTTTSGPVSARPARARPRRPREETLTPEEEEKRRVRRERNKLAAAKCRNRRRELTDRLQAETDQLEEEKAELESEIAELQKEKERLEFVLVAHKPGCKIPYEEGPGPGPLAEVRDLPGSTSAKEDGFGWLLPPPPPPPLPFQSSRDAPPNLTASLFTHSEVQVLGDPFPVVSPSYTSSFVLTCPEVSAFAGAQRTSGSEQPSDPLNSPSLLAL
HSF-1 act = increases HSF-1 driven luciferase reporter signal; NIH3T3-HGL HSF-1 luciferase reporter, MG132, 8 h; 100% = twice DMSO control signal; activation, % at 9 µM; 1.7% of 300,000 active;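 active = mean replicate activation of at least 50% with a set share of replicates each reaching 50%; inconclusive = only one of those two conditions met; inactive = mean below 50% and too few replicates reaching it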;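 note: 0% = median of the neutral control wells and 100% = twice that signal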
HSP90 inh = HSP90 refolding inhibition in rabbit reticulocyte lysate; AID 1789; inhibition, % at 5.6 µM; 0.91% of 290,000 active; luciferase refolding luminescence, 3 h;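 active = inhibition above the screen-wide mean plus 3 SD, computed separately per campaign, cut at about 16% in these data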;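 note: 0% = DMSO wells and 100% = 60 µM geldanamycin wells; inhibitors lower the luminescence because luciferase stays unfolded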
HSF1 inh = HSF1 inhibition | NIH3T3-HGL HSE-luciferase, MG132-induced, luminescence 8 h; stronger effect = lower value | activity change, negative = inhibition, % at 7.5 µM (by protocol) | 0.77% of 300,000 active;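 active = more than half of replicate wells show activity change below -50%, luminescence cut by over half; inconclusive = some wells, but at most half, below -50%; inactive = no replicate well below -50%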;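 note: luciferase reports HSF-1 transcriptional activity via heat shock element; 0% = median of DMSO wells and -100% = zero luminescence signal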
Platelet DG rel = platelet dense granule release activity; AID 1663; 0.22% of 300,000 active; inhibition, %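 (compounds screened at 7.5 µM in platelet-rich plasma)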; human platelet-rich plasma, SFLLRN dense granule ATP release, luminescence;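 active = mean replicate score, as percent of positive control, at or above 50; inconclusive = mean below 50 but at least one replicate at or above 50; inactive = mean and every replicate below 50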
dFosB act-2 = delta FosB (mouse) homodimer activation. shares compounds with dFosB act-1. purified delta FosB, TAMRA-CDK5 oligo fluorescence polarization; normalised: neutral wells 0, positive control 100. activation, % at 24.9 µM. 2,400 tested, under 10 active;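 active = highest replicate activation at or above 34% and every replicate reaching that threshold; inconclusive = meets only one of the two criteria; inactive = meets neither criterion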;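 note: higher polarization means more probe DNA bound by delta FosB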
* marks the source's active call; other numbers are inactive results; ? = inconclusive; / = no result given.

SMILES | MPTP block | dFosB act-1 | HSF-1 act | HSP90 inh | HSF1 inh | Platelet DG rel | dFosB act-2
COc1cccc(CNC(=O)CCCn2c(=S)[nH]c3cc4c(cc3c2=O)OCO4)c1 | 0 | 32* | -12 | 4 | 1 | -4 | 3
Cc1ccc2nc(NC(=O)CNS(=O)(=O)c3ccc(Br)s3)sc2c1 | 16 | 19* | -5 | 5 | -1 | -1 | -5
COc1ccc(NC(=O)c2cc(-c3ccc4c(c3)OCO4)on2)cc1OC | 0 | 33* | 33 | -3 | 7 | -36 | 2
Clc1ccc(-c2nnc(NCc3ccccc3)c3ccccc23)cc1 | 50 | 18* | 35 | 0 | 12 | 13 | 6
Cc1cc(Br)ccc1NC(=O)CN(C)C(=O)c1cccc(S(=O)(=O)N2CCN(C)CC2)c1 | 0 | -2 | / | / | / | / | /
COc1ccc(Cl)c2sc(N(CCN(C)C)C(=O)CCS(=O)(=O)c3ccc(C)cc3)nc12 | 33 | 82* | 7 | / | 4 | -5 | 3
COc1cc(OC)cc(-c2nnc(NC(=O)c3ccc4c(c3)OCCO4)o2)c1 | -1 | 26* | -12 | -2 | -6 | 8 | -8
CCNc1nc(NC(C)(C)C)nc(SCC(N)=O)n1 | -1 | -1 | 8 | 1 | 4 | -12 | /
N#C/C(=C\c1cn(Cc2ccccc2F)c2ccccc12)C(=O)NCc1ccco1 | 0 | 24* | 18 | -2 | 17 | 2 | 4
COc1ccc(S(=O)(=O)N2CCN(C(=O)c3cnc(C)cn3)CC2)cc1 | -3 | 3 | -7 | 3 | -4 | -16 | /
CC(=O)N1c2ccccc2CCc2ccc([N+](=O)[O-])cc21 | 0 | 0 | 47 | 5 | 16 | -8 | /
CC1CCC(NC(=O)c2cccc(S(=O)(=O)N3CCN(C)CC3)c2)CC1 (configuration not stated) | 0 | -7 | 3 | / | 2 | 2 | /
O=C(CC1NCCNC1=O)NC1Cc2ccccc2C1 (configuration not stated) | 1 | -4 | -6 | 0 | -4 | -15 | /
Cc1cccc(CN(C)C[C@H]2OCc3cnnn3CCCC(=O)N([C@@H](C)CO)C[C@@H]2C)c1 | 9 | / | / | / | / | / | /
Cn1nc(-c2ccc(C(=O)Nc3cccc(Cl)c3)cc2)c2ccccc2c1=O | 32 | 40* | 4 | 0 | 2 | -2 | 1
COc1ccccc1NC(=O)Nc1ccnn1C1CCN(C(=O)C2CCOC2)CC1 (configuration not stated) | 0 | / | / | / | / | / | /
COC(=O)c1cc(NC(=O)c2ccc(Cn3cc(Cl)cn3)o2)cc(C(=O)OC)c1 | 0 | 21* | 35 | -2 | 6 | 3 | -1
CCN(CC)CCNC(=S)Nc1ccc2nc(N3CCCC3)cc(C)c2c1 | -1 | 32* | 12 | 3 | 7 | 5 | 1
Cc1ccc(S(=O)(=O)NC2(C(F)(F)F)C(=O)Nc3c2c(=O)[nH]c(=O)n3-c2ccccc2)cc1 (configuration not stated) | 9 | -2 | 3 | 4 | -2 | 8 | /
Cc1cc(NC(=O)CSc2nnc(Nc3ccccc3C)s2)no1 | 1 | 62* | 7 | -3 | -4 | 1 | 0
CCC(=O)Nc1cc(-c2nn(C)c(=O)c3ccccc23)ccc1OC | -1 | -11 | 11 | 3 | -2 | 0 | /
Cc1ccc2nc(NC(=O)CN(C)S(=O)(=O)c3cccc4nsnc34)sc2c1 | 2 | 21* | ? | 4 | 10 | 4 | 2
COc1ccccc1C(=O)Nc1nnc(SCC(=O)NCc2ccco2)s1 | 1 | -13 | 20 | 13 | 16 | 7 | /
CCc1nc2ccc(C(=O)NCCc3c[nH]c4ccccc34)cn2c1N(C)Cc1ccc(N(C)C)cc1 | 2 | / | / | / | / | / | /
O=C(NCC(c1ccco1)N1CCCC1)c1ccc(Cl)c(S(=O)(=O)N2CCc3ccccc32)c1 (configuration not stated) | 13 | 23* | / | / | / | / | 5
CCc1cccc(OCC2Cn3c(nc4c3c(=O)[nH]c(=O)n4C)O2)c1 (configuration not stated) | 1 | 20* | 10 | -4 | 1 | 1 | 3
O=C(COC(=O)c1ccc2c(c1)C(=O)N(c1cccc3ncccc13)C2=O)c1ccc(Cl)cc1 | 0 | 65* | -11 | -3 | -4 | -1 | 2
